# Experimental data reported in PubChem BioAssay (NCI).
# This is part of a sample that, as a whole, favours compounds with a hit. Of some 83,000 tested, about 20% had one in any assay.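 Single-concentration screen, 48 h exposure, 96-well plates. Endpoint: percent growth. Below 10 = active.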 A number with no mark means an inactive call. Calls of active or inactive are those of the source.
# Columns and labels:
# Assay in all cases: NCI-60 one-dose screen, 48 h (100 = growth as untreated, 0 = no growth, -100 = all killed)
# Details in all cases: 10 µM unless noted
# SR leukemia = system: SR leukemia
# RPMI-8226 leukemia = system: RPMI-8226 leukemia
# OVCAR-8 ovarian = system: OVCAR-8 ovarian
# OVCAR-5 ovarian = system: OVCAR-5 ovarian
# OVCAR-4 ovarian = system: OVCAR-4 ovarian
# SK-OV-3 ovarian = system: SK-OV-3 ovarian
# IGROV1 ovarian = system: IGROV1 ovarian
# OVCAR-3 ovarian = system: OVCAR-3 ovarian
# HS 578T breast = system: HS 578T breast
# NCI/ADR-RES ovarian = system: NCI/ADR-RES ovarian
Compound,growth (SR leukemia),growth (RPMI-8226 leukemia),growth (OVCAR-8 ovarian),growth (OVCAR-5 ovarian),growth (OVCAR-4 ovarian),growth (SK-OV-3 ovarian),growth (IGROV1 ovarian),growth (OVCAR-3 ovarian),growth (HS 578T breast),growth (NCI/ADR-RES ovarian)
Cc1nn(-c2ccccc2)c(Cl)c1/C=C/C(=O)c1ccc(F)cc1,4.28% (active),-15.6% (active),86.4%,97.4%,93.1%,110%,104%,102%,114%,93.2%
COc1ccccc1/C(C)=N/NC(=O)CSc1nc2ccccc2c(=O)n1Cc1ccc(S(N)(=O)=O)cc1,96.1%,99.5%,98.7%,97.9%,94.9%,115%,102%,108%,85.4%,99.5%
c1ccc2cc(Cn3c(-c4cccc5ccccc45)[n+](Cc4ccc5ccccc5c4)c4c5ccccc5c5ccccc5c43)ccc2c1,-56% (active),-38.7% (active),-67% (active),-76.7% (active),-80% (active),-79.4% (active),-71.8% (active),-89.4% (active),-42.1% (active),17.7%
Cc1nc(N)nc(N[C@@H](C)c2nc3cccc(NCc4ccc(C(=O)NO)cc4)c3c(=O)n2-c2ccccc2)n1,33.3%,17.2%,70.3%,90.5%,92.2%,86.7%,69.5%,85.9%,72.1%,103%
O=Cc1ccc(-c2cn3ccnc3c(-c3ccc4ncn(Cc5ccccc5)c4c3)n2)cc1,52.5%,17.5%,56%,102%,83.1%,94.9%,78.7%,76.3%,54.4%,62.6%
CCNC(=O)Oc1ccc(/C(=C(\C)c2ccccc2)c2ccc(OCCN3CCCCC3)cc2)cc1,4.98% (active),38.7%,73.6%,84.8%,65.5%,53.6%,79.9%,69.4%,57.5%,66.8%
NC1[C@H](c2c[nH]c3ccccc23)c2c([nH]c3ccccc23)[C@H]1c1c[nH]c2ccccc12 (stereo not given in full),81.7%,77.7%,99.8%,92.7%,86.6%,115%,63.9%,78.2%,83.8%,81.7%
CCN(CC)c1ccc(/C=N/NC(=O)CSc2nc3ccccc3c(=O)n2Cc2ccc(S(N)(=O)=O)cc2)c(O)c1,10.4%,17.1%,20.4%,45%,12.6%,21.6%,26.4%,15%,63%,87.2%
CCCNC(=O)Oc1ccc(/C(=C(\C)c2ccccc2)c2ccc(OCCCN(C)C)cc2)cc1,4.87% (active),63.4%,86.6%,80.5%,79.7%,71.9%,89.5%,83%,55.3%,77.7%
CCc1c(Cl)nc(N)nc1Nc1ccc(C)c(C)c1,73%,104%,102%,110%,98%,109%,97.4%,116%,97.9%,99.2%
C=C1C(=O)O[C@H]2[C@H]1CC/C(CNC(=O)CCc1ccc(OC)cc1)=C\CC[C@@]1(C)O[C@@H]21,14.3%,51.4%,39.2%,82%,80%,103%,61.7%,30.6%,86.4%,95.4%
COc1cccc(-c2nc3occn3c2-c2ccnc(NCCNS(=O)(=O)c3cccc4ccccc34)n2)c1,110%,102%,97.4%,123%,102%,83.5%,89%,103%,105%,98.8%
COc1ccc(C(=O)c2cc(C)c(OC)c(C)c2)c(OC)c1NC(C)=O,29.3%,21.2%,16.9%,37.8%,61.6%,11%,31.5%,5.93% (active),14.4%,0.837% (active)
Nc1nc(Nc2ccccc2SSc2ccccc2Nc2nc(N)nc(-c3cccs3)n2)nc(-c2ccsc2)n1,31.3%,71.9%,76.9%,118%,70.4%,110%,58.9%,90.4%,93.3%,4.43% (active)
Cc1ccc(NS(=O)(=O)c2ccc(-c3cnc(C4CC4)o3)cc2)cc1C(F)(F)F,28.6%,55.2%,78.5%,93.2%,69.4%,86.8%,51.8%,24.5%,69%,43.3%
CCOC(=O)CC1CSC(N/N=C/c2ccc(-n3cccn3)cc2)=N1 (stereo not given),98.3%,99.1%,97.8%,115%,109%,111%,114%,110%,97.8%,101%
